# In PubChem BioAssay AID1851 (National Center for Advancing Translational Sciences (NCATS), 2009):
# Out of some 16,000 compounds screened, about 2,600 (16%) were called active. Roughly 20% stayed inconclusive and do not appear here. Only a selection was taken, and actives are over-represented in it overall. Values without a mark were called inactive. Calls come from the whole dose curve; as a rule, active = well fitted curve in the direction sought with a large enough effect; inconclusive = small, poorly fitted or top-dose-only effect, or effect the other way; inactive = no such curve, though single readings can be large or run the other way.
# Target: Cytochrome P450 2D6 (Homo sapiens) (UniProt P10635)
# Experiment: Cytochrome panel assay with activity outcomes
# Settings: recombinant CYP, pro-luciferin dealkylation, luminescence, p450-cyp2d6; series mostly up to 57.1 µM
# % is set by controls: 0 for no effect and ±100 for the full control effect.
# Cytochrome P450 2D6 (Homo sapiens), sequence (P10635 whole entry, looked up): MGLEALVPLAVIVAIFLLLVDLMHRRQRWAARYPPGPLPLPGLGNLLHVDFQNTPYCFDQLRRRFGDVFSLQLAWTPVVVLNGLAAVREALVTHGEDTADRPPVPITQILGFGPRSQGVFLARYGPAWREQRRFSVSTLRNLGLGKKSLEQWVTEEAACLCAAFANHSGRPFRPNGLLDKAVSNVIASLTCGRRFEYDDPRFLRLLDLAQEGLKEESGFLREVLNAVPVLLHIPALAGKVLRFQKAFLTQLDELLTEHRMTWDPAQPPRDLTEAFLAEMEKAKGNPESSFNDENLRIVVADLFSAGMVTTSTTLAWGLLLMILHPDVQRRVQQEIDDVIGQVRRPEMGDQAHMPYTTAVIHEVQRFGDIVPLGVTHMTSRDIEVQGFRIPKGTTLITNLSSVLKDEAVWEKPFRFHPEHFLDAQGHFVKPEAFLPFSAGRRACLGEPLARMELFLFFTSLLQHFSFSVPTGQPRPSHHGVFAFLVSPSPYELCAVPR
SMILES,AC50,"activity, negative = inhibition"
CN1CCN(c2ccc3ccccc3n2)CC1,inactive,
CN(C)CCN(C)CCc1ccc(Cl)c(Cl)c1,inactive,
O=C(O)/C=C\c1ccc[c]([Sb](=[O])([OH])[OH])c1,,-6.51% [at 11.4 µM]
CCNC(C)(C)[C@@H](SS)c1ccc(Br)cc1,2 µM (active),
CC(C)NP(=O)(NC(C)C)OP(=O)(NC(C)C)NC(C)C,inactive,
O=C(CCCN1CCC(n2c(=O)[nH]c3ccccc32)CC1)c1ccc(F)cc1,6.31 µM (active),
CC(C)(C)NC[C@H](O)c1cc(Cl)c(N)c(Cl)c1,inactive,
CC[N+](CC)(CCCNC1=CC(=O)C(NCCC[N+](CC)(CC)Cc2ccccc2)=CC1=O)Cc1ccccc1,inactive,
O=C(c1ccccc1)[C@H]1[C@H](c2ccccc2[N+](=O)[O-])N1C1CCCCC1 (stereo partly drawn),,-1.09% [at 11.4 µM]
COCCNC(=S)N1C2CCC1CC(NC(=O)NC13CC4CC(CC(C4)C1)C3)C2 (stereo not drawn),inactive,
C/C(=C\C=C/[C@@H](C)C(=O)O)[C@H]1CN[C@H](C(=O)O)[C@@H]1CC(=O)O,inactive,
COc1ccc(C(=O)O[C@H]2CC[C@@]3(C)[C@H]4CC[C@H]5[C@]3(C[C@]3(O)[C@H]6CN7C[C@H](C)CC[C@H]7[C@](C)(O)[C@]6(O)[C@H](O)C[C@]53O)O[C@]24O)cc1OC,,13.4% [at 11.4 µM]
C[C@]12CC[C@H](O)C[C@@H]1CC[C@H]1[C@H]2CC[C@]2(C)[C@H](C(=O)CO)CC[C@@H]12,inactive,
CCN1C[C@]2(COC)CC[C@H](O)[C@@]34[C@@H]5C[C@H]6[C@@H](OC)[C@H]5[C@](O)(C[C@@H]6OC)[C@@](O)([C@@H](OC)[C@H]23)[C@@H]14,,11.1% [at 25.6 µM]
Cc1ccc(C2(c3ccc(C)c(O)c3C)CCN(C)CC2)c(C)c1O,,-18.9% [at 11.4 µM]
Cc1nccc2c1[nH]c1ccccc12,10 µM (active),
CC1=C2[C@@H]3OC(=O)[C@@H](C)[C@@H]3CC[C@]2(C)C=CC1=O,inactive,
c1cc(CCN2CCCCC2)ccn1,,-18.4% [at 11.4 µM]
CCCN1CCC[C@H](c2cccc(C#N)c2)C1,31.6 µM (active),
COc1cc2c(cc1O)[C@H]1Cc3ccc(OC)c(O)c3CN1CC2,0.0316 µM (active),
CN1C(=O)C(=Cc2ccccc2Oc2ccc(Cl)c(F)c2)C(=O)N(C)C1=O,inactive,
OC1(c2ccc(Cl)cc2)CCN(Cc2c[nH]c3ccccc23)CC1,0.316 µM (active),
NS(=O)(=O)c1cc([C@@]2(O)NC(=O)c3ccccc32)ccc1Cl,inactive,
O=C(Nc1ccc(C(F)(F)F)cc1)c1cccn(Cc2ccc3c(c2)OC(F)(F)O3)c1=O,inactive,

SMILES,AC50,"activity, negative = inhibition"
O=C(O)CCCc1ccc(N(CCCl)CCCl)cc1,inactive,
C[C@]12CC[C@H](O)C[C@@H]1CC[C@H]1[C@H]2CC[C@]2(C)C(=O)CC[C@@H]12,inactive,
C[C@@H]1[C@H]2C=C[C@@H]1[C@@H](c1c3ccc(=O)c(O)c-3oc3c(O)c(O)ccc13)[C@@H]2C(=O)O,,2.68% [at 11.4 µM]
COc1ccc(C2SCC(=O)Nc3c2c(C)nn3C2CCOC(C)(C)C2)cc1 (stereo not drawn),inactive,
Cc1ccccc1OCCN=Cc1c(O)n(C)c(=O)n(C)c1=O,inactive,
COc1cc(-c2ccc(=O)[nH]n2)ccc1OC(F)F,inactive,
C[C@@H]1O[C@@H](O[C@H]2C[C@@H](O)[C@@]3(CO)[C@H]4[C@H](O)C[C@]5(C)[C@@H](C6=CC(=O)OC6)CC[C@]5(O)[C@H]4CC[C@@]3(O)C2)[C@@H](O)[C@H](O)[C@H]1O,,-4.25% [at 11.4 µM]
c1csc(CN2CCC3(CCNCC3)CC2)n1,inactive,
CCOC(C(=O)OCCCN(CC)CC)(c1ccccc1)c1ccccc1,2 µM (active),
Cc1ccccc1-c1cncnc1NCCc1cnc[nH]1,12.6 µM (active),
Cn1c(=O)c2[nH]cnc2n(C)c1=O.[CH2-][C@H](Cc1cccc2cc(C(=O)O)c(=O)oc12)OC.[Hg].[OH-],,10.9% [at 11.4 µM]
CN1[C@@H](C[C@@H](O)c2ccccc2)CCC[C@@H]1C[C@H](O)c1ccccc1,0.631 µM (active),
c1ccc2c(N3CCNCC3)cccc2c1,15.8 µM (active),
CC(=O)N1CCC2(CC1)CC(=O)c1cc(OCC(=O)N3CCN(C)CC3)ccc1O2,inactive,
Cc1cc(Cc2cc(C)c(N)cc2N)c(N)cc1N,,-18.6% [at 11.4 µM]
CN1CCN(c2ccc([N+](=O)[O-])c(N/N=C3\CN4CCC3CC4)c2)CC1,inactive,
COc1ccc(OCC(=O)Nc2ccc(Cl)cc2C(=O)c2ccccc2)cc1,inactive,
CCN(CC)CC#CCOC(=O)[C@@](O)(c1ccccc1)C1CCCCC1,10 µM (active),
C#C[C@@]1(O)CC[C@@H]2[C@@H]3CCC4=CC(=O)CC[C@@]4(C)[C@H]3CC[C@]21C,,3.54% [at 25.6 µM]
C=CCN1C[C@H](C)N([C@H](c2ccc(C(=O)N(CC)CC)cc2)c2cccc(O)c2)C[C@H]1C,inactive,
Oc1ccc([C@H](O)[C@@H]2CCCCN2)cc1O,,15.6% [at 11.4 µM]
N=C(N)c1ccc(-c2ccc(-c3ccc(C(=N)N)cc3)o2)cc1,,11.8% [at 11.4 µM]
COCCNC(=S)NC1CC2CCCC(C1)N2Cc1cccs1 (stereo not drawn),0.398 µM (active),
CN1C2CCC1CC(OC(=O)c1ccc(Cl)cc1)C2 (stereo not drawn),0.224 µM (active),

SMILES,AC50,"activity, negative = inhibition"
O=C(c1cc(-c2ccccc2)nc2ccccc12)N1CCC2(CC1)OCCO2,inactive,
Clc1cc(I)cc(Cl)c1NC1=NCCN1,3.98 µM (active),
CC(NCc1ccc(Cl)cc1)C(O)c1ccccc1 (stereo not drawn),0.0708 µM (active),
COc1ccc2c3c1O[C@@H]1C(=O)CC[C@@]4(O)[C@@H](C2)N(CC2CC2)CC[C@]314,5.01 µM (active),
NC(=O)CN1C[C@@H](O)CC1=O,inactive,
N[C@@]1(C(=O)O)CC[C@H](C(=O)O)C1,inactive,
O=C(Oc1ccccc1)N1CCC2(CCN(Cc3nccs3)CC2)CC1,inactive,
O=S1(=O)N(CCN2CC=C(c3c[nH]c4cc(F)ccc34)CC2)c2cccc3c2N1CCC3,0.2 µM (active),
CCCN1CCC[C@@H]2Cc3[nH]ncc3C[C@H]21,inactive,
CN1C[C@H](C(=O)N[C@@]2(C)O[C@@]3(O)[C@H]4CCCN4C(=O)[C@@H](Cc4ccccc4)N3C2=O)C=C2c3cccc4[nH]cc(c34)C[C@@H]21,,-1.39% [at 11.4 µM]
C[C@@]12CC[C@H]3[C@@H](CC[C@@H]4C[C@H]5S[C@H]5C[C@]43C)[C@H]1CC[C@H]2O,inactive,
c1ccc(CCCCN2CCC(c3ccccc3)CC2)cc1,0.0398 µM (active),
CCC[C@@](C)(COC(N)=O)COC(=O)NC(C)C,,-0.665% [at 25.6 µM]
NC(N)=NC(=O)c1nc(Cl)c(N)nc1N,inactive,
C[C@H]1CC[C@@]2(NC1)O[C@@H]1C[C@H]3[C@@H]4CC=C5C[C@@H](O)CC[C@]5(C)[C@@H]4CC[C@]3(C)[C@@H]1[C@@H]2C,inactive,
C=C(C)[C@H]1CC[C@]2(C(=O)O)CC[C@]3(C)[C@@H](CC[C@H]4[C@@]5(C)CC[C@@H](O)C(C)(C)[C@@H]5CC[C@@]43C)[C@H]12,inactive,
NC[C@@H](CC(=O)O)c1ccc(Cl)cc1,inactive,
N[C@H](CCCCCP(=O)(O)O)C(=O)O,inactive,
CC(C)N(CC[C@@](C(N)=O)(c1ccccc1)c1ccccn1)C(C)C,inactive,
O=[N+]([O-])O[C@H]1CO[C@H]2[C@H]1OC[C@@H]2O[N+](=O)[O-],inactive,
C1C[C@@H]2CN(CCCN3CCOCC3)[C@@H](C1)O2,,-5.61% [at 11.4 µM]
C#CCN(C)[C@H](C)Cc1ccccc1,inactive,
O=C(O)c1cc[c]([Hg][S]c2ncnc3nc[nH]c23)cc1,1 µM (active),
C[C@@H](C(=O)OC1C[C@H]2CC[C@@H](C1)N2C)c1ccc(Br)cc1 (stereo partly drawn),3.98 µM (active),

SMILES,AC50,"activity, negative = inhibition"
COc1ccc2c(c1OC)C(=O)O[C@H]2[C@H]1c2cc3c(cc2CCN1C)OCO3,inactive,
O[C@@H]1[C@@H]2c3cc4c(cc3CN3CCC(=C[C@@H]1O)[C@H]23)OCO4,3.98 µM (active),
C[C@]12N[C@H](Cc3ccccc31)c1ccccc12,inactive,
CC(=O)N1CC[N+](C)(C)CC1,inactive,
Clc1cnc(Oc2ccc(Oc3ncc(Cl)cc3Cl)cc2)c(Cl)c1,inactive,
C[C@H](N)[C@H](O)c1ccc(O)c(O)c1,inactive,
C[N+]1(C)CCN(c2ccccc2)CC1,inactive,
O=S(=O)(c1ccccc1)N1CCCCC1c1cccnc1 (stereo not drawn),inactive,
O=C(C1CC(=O)N(C2CCCC2)C1)N1CCC2(CC1)OCCO2 (stereo not drawn),inactive,
O=c1cccc2n1CC1CNC[C@H]2C1,inactive,
CN(C)CS/C(N)=N/[C@H](O)C(Cl)(Cl)Cl,,-6.69% [at 11.4 µM]
Cc1ccc(CCN2CC(C(=O)N3CCC4(CC3)OCCO4)CC2=O)cc1 (stereo not drawn),inactive,
N#C/C(=C\c1ccc(O)c(O)c1)C(N)=S,inactive,
CC(=O)OCC(=O)[C@@H]1CC[C@H]2[C@H]3CC[C@H]4C[C@@H](O)CC[C@]4(C)[C@@H]3C(=O)C[C@@]12C,inactive,
c1ccc(CN2CCN(Cc3ccc4c(c3)OCCO4)CC2)cc1,12.6 µM (active),
CN1CCc2nc3sc(C(=O)NC(C)(C)C)c(N)c3cc2C1,inactive,
O=c1[nH]oc2c1CCNC2,inactive,
NC(=O)CN1CCCC1=O,inactive,
COCCCNC(=S)NC1CC2CCCC(C1)N2Cc1cccs1 (stereo not drawn),0.891 µM (active),
NC[C@@H](Cc1ccccc1)P(=O)(O)O,,-3.95% [at 11.4 µM]
CC[C@@H](C)[C@H]1O[C@]2(CC[C@@H]1C)C[C@@H]1C[C@H](C/C=C(/C)[C@H](O[C@@H]3C[C@H](OC)[C@H](O[C@@H]4C[C@H](OC)[C@@H](O)[C@H](C)O4)[C@H](C)O3)[C@@H](C)/C=C\C=C3CO[C@@H]4[C@H](O)C(C)=C[C@@H](C(=O)O1)[C@]34O)O2 (tested in a mixture with another compound),inactive,
